Only some compounds are listed: those with a hit (about 5.9% of all), similar ones and a draw of the others.
GLP-1R agonist – qHTS of GLP-1 Receptor Agonists | Glucagon-like peptide 1 receptor (Homo sapiens), P43220 | 380,000 tested, 0.007% active | HEK293 GLP-1R CRE-luciferase, luminescence, 4-6 h; cells express a hypersensitive GLP-1R form | Potency, µM (doses to about 45.6 µM), for the others: top-dose activation, usual class: activators | AID 624172, 2012; further: % of control where 0% means no effect
GLP1R inv ag – qHTS of GLP-1 Receptor Inverse Agonists (Inhibition Mode) | Potency, µM (titrated, usually from 38.3 µM), without a hit: at the highest dose activity change, negative = inhibition, actives largely listed as inhibitors | Glucagon-like peptide 1 receptor (Homo sapiens), P43220 | 410,000 tested, 1.6% active | HEK293 GLP-1R CRE-luciferase, luminescence, 24 h; GLP-1R form is constitutively active; further: on the % scale 0 is the no-effect control and ±100 the full control effect; nearly all actives have a fitted effect of over 55% in size
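Cells are plated, allowed 12 hours at 37 deg C, then treated with compounds for 24 hr before luciferase detection reagent is added and luminescence is read after 12 min at room temperature. The HEK293 line carries constitutively active GLP-1R with a cAMP-responsive reporter.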
VP16 counter – VP16 counterscreen qHTS for inhibitors of ROR gamma transcriptional activity; 310,000 tested, 3.5% active; Potency, µM (series often up to 53.6 µM), without a hit: top-dose activity, negative = inhibition, usual class: inhibitors; Drosophila S2 Gal4-VP16 UAS-luciferase, luminescence, 20 h; AID 2546, 2010;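 further: Gal4-VP16 expression switched on by copper sulfate through the metallothionein promoter; on the % scale 0 is the no-effect control and ±100 the full control effect; nearly all actives have a fitted effect of over 50% in size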
RORgamma inh – qHTS for inhibitors of ROR gamma transcriptional activity; 310,000 tested, 5.4% active; Drosophila S2 Gal4-RORgamma UAS-luciferase reporter, 20 h; AID 2551, 2010; Potency, µM (highest dose often 53.6 µM), for inactives: at the top dose activity change, negative = inhibition, usual class: inhibitors; Nuclear receptor ROR-gamma (Mus musculus), P51450; further: on the % scale 0 is the no-effect control and ±100 the full control effect; nearly all actives have a fitted effect of over 60% in size
Target sequence (P51450 whole entry, looked up, the tested form may be a part): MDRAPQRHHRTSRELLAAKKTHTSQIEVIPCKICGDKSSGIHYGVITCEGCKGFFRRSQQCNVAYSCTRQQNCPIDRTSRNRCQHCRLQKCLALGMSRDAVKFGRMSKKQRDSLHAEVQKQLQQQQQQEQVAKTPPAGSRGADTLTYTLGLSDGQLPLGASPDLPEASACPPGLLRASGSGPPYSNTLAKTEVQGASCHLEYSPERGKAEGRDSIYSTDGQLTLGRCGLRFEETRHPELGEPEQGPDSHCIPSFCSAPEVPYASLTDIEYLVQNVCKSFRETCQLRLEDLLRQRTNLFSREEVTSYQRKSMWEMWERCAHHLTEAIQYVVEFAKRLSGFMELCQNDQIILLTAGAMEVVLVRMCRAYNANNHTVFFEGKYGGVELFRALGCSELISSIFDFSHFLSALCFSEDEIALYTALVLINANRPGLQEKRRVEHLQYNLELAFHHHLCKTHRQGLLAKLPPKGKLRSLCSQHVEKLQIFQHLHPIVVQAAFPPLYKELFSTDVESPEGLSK
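Drosophila Schneider cells stably carrying a metallothionein-driven Gal4 DBD–ROR gamma fusion and a UAS-Photinus luciferase reporter were exposed to compound for 1 hr, then induced with copper sulfate (700 uM final) for 20 hr at ambient temperature before luminescence reading.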
GLP1R cytotox – qHTS of GLP-1 Receptor Inverse Agonists: Cytotox Screen; HEK293 cAMP-luciferase reporter cells, luminescence, 24 h; Potency, µM (titrated, usually from 38.3 µM), for the others: at the top dose activity change, negative = inhibition, actives largely listed as inhibitors; 410,000 tested, 0.13% active; AID 624418, 2012;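 further: loss of luciferase light is scored as toxicity; on the % scale 0 is the no-effect control and ±100 the full control effect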
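A 23 nL compound transfer followed 12 hours of cell culture at 37 deg C; exposure then lasted 24 hr. Luciferase assay detection reagent was dispensed and plates read for luminescence after a 12 min room-temperature wait.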
Starred values were filed as active, the others as inactive; u = inconclusive; x = no result given; [ ] = another dose, or the depositor's remark. The call rests on the fitted dose curve; in most records, active means well fitted curve in the direction sought with a large enough effect; inconclusive means small, poorly fitted or top-dose-only effect, or another doubt; inactive means no such curve, though single readings can be large; an effect the other way counts as inactive or inconclusive. Potency means the concentration at half of the fitted maximal effect.

SMILES | GLP-1R agonist | GLP1R inv ag | VP16 counter | RORgamma inh | GLP1R cytotox
O=c1c2[nH]c3ccccc3c2ncn1CCC1=CCCCC1 | -9.9% | 46.2% | -3.2% | 44.5% | 7.4%
C/C(=N\Nc1nc2ccc(Cl)cc2o1)c1ccccc1 | 17.5% | -28.5% | u | 2.51µM* | -16.9%
Cc1ccc(Nc2nc(CSc3nnc(-c4cccnc4)n3-c3ccccc3C)cs2)cc1 | 3.4% | u | u | 5.01µM* | -22.4%
O=C(CCCn1c(=O)c2sccc2n(Cc2ccc(Cl)cc2)c1=O)NCc1ccc2c(c1)OCO2 | x | 10.9% | x | x | 1.8%
CNC(=S)Nc1ccccc1-c1ccccc1 | -2.1% | 8.2% | u | 11.2µM* | -0.6%
Cc1ccc(C)c(/C=C/C(=O)c2ccccc(=O)c2O)c1 | 5.7% | u | 5.01µM* | 3.16µM* | u
CSc1ncc(C(=O)NCc2ccc(C)cc2)c(C)n1 | x | 13.7% | x | x | 0.4%
CN(C)S(=O)(=O)c1ccc(C(=O)Nc2nc(-c3cc4ccccc4o3)cs2)cc1 | -0.5% | u | 6.31µM* | u | 0.4%
CCOCCCNC(=S)N(Cc1ccccc1)Cc1nc2ccccc2c(=O)[nH]1 | 22.2% | 0.9% | u | 11.2µM* | 10.9%
COC(=O)CC1=COC2OCC3=CC[C@@H]1C32 (stereo partly specified) | x | x | -1.3%[10 µM] | -9.1%[10 µM] | x
C=C(C(=O)c1ccccc1)C(C)C(=C)C(=O)c1ccccc1 | -22.0% | u | 11.2µM* | 12.6µM* | u
COc1ccccc1CNC(=O)c1cc2sccc2n1Cc1ccc(F)cc1 | -2.0% | u | x | x | -6.2%
O=C(NCc1ccccc1)C(CCc1ccccc1)n1c(=O)c(-c2cc3ccccc3[nH]2)nc2ccccc21 (stereo unspecified) | x | 5.62µM* | x | x | 455.4%
Cc1cc(C)cc(N(C(=O)c2nsc(Cl)c2Cl)C(C(=O)NC2CCCC2)c2ccc(O)cc2)c1 (stereo unspecified) | -13.7% | 3.98µM* | -10.9% | 31.1% | u
O=C(c1cc(S(=O)(=O)N2CCOCC2)ccc1F)N(CCc1ccccc1)Cc1ccccc1 | 6.3% | 10µM* | x | x | -2.6%
O=S1(=O)N=C(N/N=C/c2cccs2)c2ccccc21 | 1.2% | u | 0.501µM* | 0.891µM* | u
CCCc1c(C(=O)N/N=C/c2ccc(C)s2)nnn1-c1nonc1N | -1.3% | 17.2% | 2.82µM* | 1µM* | -2.0%
FC(F)Oc1ccc(NC(=S)NCc2cccnc2)cc1 | 2.8% | -8.9% | -18.0% | 17.3% | -4.3%
COCCOC(=O)C1=C(C)NC(C)=C(C(=O)OC(C)C)[C@H]1c1cccc([N+](=O)[O-])c1 | x | x | 2.9%[17 µM] | -0.3%[16.9 µM] | x
COC(=O)c1ccc(NC(=O)CCc2c(C)nc3c(c(C)nn3C(C)(C)C)c2C)cc1 | -0.7% | -4.7% | x | x | 1.4%
O=C1CC(SC(=Nc2ccccc2)Nc2ccccc2)C(=O)N1c1ccc(Cl)cc1 (stereo unspecified) | -21.2% | 0.8% | -23.3% | 2.4% | -2.9%
COc1ccc2c(c1)-c1nc(NC(=O)c3ccco3)sc1CC2 | 0.9% | 1.4% | -1.9% | -16.7% | -14.1%
O=C(Cn1cncn1)N/N=C/c1ccncc1 | 4.3% | 5.9% | 3.0% | -1.6% | -5.0%
CCCC(C)NC(=O)c1nc(-c2ccccc2)n(-c2ccccc2)n1 (stereo unspecified) | 23.8% | 8.91µM* | 9.3% | 4.3% | -1.0%
CC(C)(C)NC(=S)Nc1cccc(C(F)(F)F)c1 | 6.0% | u | u | 30.8% | u
COc1cc(NC(=O)N2CCc3nc(Nc4cc(Cl)cc(Cl)c4)ncc3C2)cc(OC)c1OC | -1.6% | 10µM* | x | x | u
Cc1cccc(NC(=S)Nc2ccccn2)c1 | 25.4% | 11.2µM* | 6.31µM* | 0.501µM* | u
